Screens from PubChem BioAssay.
Mtb FBA inh = Mtb fructose-bisphosphate aldolase inhibition. purified M. tuberculosis FBA, fluorescence read-out. inhibition, % at 1 µM. 360,000 compounds, 2.3% hits; in the data active = inhibition above about 27%
GDH-TPI counter = GDH-TPI coupled enzyme inhibition counter-screen; inhibition, % at 4.8 µM; 360,000 compounds, 1.2% hits; GDH-TPI coupled enzyme counterscreen, NADH absorbance
RecA intein inh = Mtb RecA intein splicing inhibition; 290,000 compounds, 0.75% hits; AID 2221; cell-free RecA intein splicing, fluorescence; inhibition, % (test concentration not listed); P9WHJ3; in the data active = inhibition above about 30%
Target sequence (P9WHJ3 whole entry, looked up): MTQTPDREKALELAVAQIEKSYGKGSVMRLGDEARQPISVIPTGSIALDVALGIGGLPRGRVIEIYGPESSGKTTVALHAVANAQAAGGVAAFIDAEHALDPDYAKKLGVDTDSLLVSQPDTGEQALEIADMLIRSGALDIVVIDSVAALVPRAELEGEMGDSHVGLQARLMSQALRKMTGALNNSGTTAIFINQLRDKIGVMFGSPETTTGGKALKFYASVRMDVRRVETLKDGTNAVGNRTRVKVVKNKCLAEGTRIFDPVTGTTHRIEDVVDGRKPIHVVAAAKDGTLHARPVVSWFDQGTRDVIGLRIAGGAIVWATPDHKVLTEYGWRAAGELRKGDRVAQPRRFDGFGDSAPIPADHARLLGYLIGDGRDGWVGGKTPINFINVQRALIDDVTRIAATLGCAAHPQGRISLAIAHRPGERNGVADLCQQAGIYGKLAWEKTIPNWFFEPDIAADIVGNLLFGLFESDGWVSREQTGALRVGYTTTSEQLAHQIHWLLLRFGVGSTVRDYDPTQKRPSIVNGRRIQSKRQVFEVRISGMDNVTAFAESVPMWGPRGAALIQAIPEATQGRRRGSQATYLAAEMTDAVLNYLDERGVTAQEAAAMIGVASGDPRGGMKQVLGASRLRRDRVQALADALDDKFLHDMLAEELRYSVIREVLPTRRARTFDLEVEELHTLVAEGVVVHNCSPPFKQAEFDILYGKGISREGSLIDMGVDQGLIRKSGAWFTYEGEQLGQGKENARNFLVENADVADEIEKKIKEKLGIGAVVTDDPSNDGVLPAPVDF
CCHF vOTU inh = blocks the CCHF virus ovarian tumor domain protease; 370,000 compounds, 0.55% hits; AID 651958; inhibition, % at 11.5 µM; CCHFV vOTU protease, Pep-AMC fluorescence
Mtb betalactam = beta-lactam sensitization of Mtb H37Rv; M. tuberculosis H37Rv growth with meropenem, percent inhibition; inhibition, % at 25 µM; 330,000 compounds, 0.27% hits; AID 434955; call rule not given here;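 also: growth measured after seven days incubation then overnight dye step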
Large screens that a line does not name were inactive. The list is not random: actives were taken first. Their share in the collection is about 4.2%. Rule as the data show it, unless noted: active = inhibition above about 30%; inactive = the rest.

Cc1cccc(-c2cc3nc(-c4ccccc4)cc(N4CCC5(CC4)OCCO5)n3n2)c1	none
Cc1c(/C=N/NC(=O)C(NC(=O)c2ccc3c(c2)OCO3)C(C)C)c2ccccc2n1C (configuration not stated)	GDH-TPI counter 37.9
Cn1cnnc1SC/C(O)=C(\C#N)c1nc2ccccc2[nH]1	none
Cc1ccc(-n2nc3cc(C)c(N)cc3n2)cc1	none
CCCCNC(=O)C1CCCN1C(=O)Nc1cc(Cl)cc(Cl)c1 (configuration not stated)	none (no result: Mtb FBA inh, GDH-TPI counter, RecA intein inh, Mtb betalactam)
O=C(COC(=O)/C=C/c1ccc2c(c1)OCO2)NC1CC1	none
COc1ccc(C(C[N+](=O)[O-])C2(c3ccc(OC)c(OC)c3)C(=O)c3ccccc3C2=O)cc1 (configuration not stated)	GDH-TPI counter 41 (no result: CCHF vOTU inh)
O=c1c2c(nc(NCCO)n1CC1CCCCC1)-c1ccccc1CC21CCCC1	Mtb FBA inh 42.9
CCc1nnc(N/N=C/c2c(Cl)cccc2Cl)n1N	CCHF vOTU inh 77
CCC1(C)Cc2ccccc2-c2nc(NCCCO)n(C)c(=O)c21 (configuration not stated)	Mtb FBA inh 163.4
CN(C(=O)CSc1nc2ccc([N+](=O)[O-])cc2s1)C1CCS(=O)(=O)C1 (configuration not stated)	GDH-TPI counter 34
COc1ccc(Cn2ccc3ccc(-c4ccc5ccn(C(=O)c6ccc(C)cc6)c5c4)cc32)cc1	none (no result: Mtb FBA inh, GDH-TPI counter, RecA intein inh, Mtb betalactam)
Cc1ccc(N=Cc2cc3c(cc2[N+](=O)[O-])OCO3)cc1[N+](=O)[O-]	none
COc1ccc(Cl)cc1C(=O)NN=C1CCCC1	none
N=C1/C(=C\c2ccc(OC(=O)c3ccc(F)cc3)cc2)C(=O)N=C2SC(N3CCOCC3)=NN12	RecA intein inh 39
COc1ccccc1-c1nc(C#N)c(N2CCC(Cc3ccccc3)CC2)o1	Mtb FBA inh 44.3
COc1cccc2c(=O)ccoc12	none
N#Cc1nc(-c2cccc3ccccc23)oc1N1CCCCC1	none
O=C(N/N=C/c1ccc(N2CCOCC2)s1)c1ccc(O)cc1	GDH-TPI counter 33.9 (no result: RecA intein inh, Mtb betalactam)
CCc1cc2c(CN3CCN(C)CC3)cc(=O)oc2cc1O	Mtb FBA inh active
COc1ccc(Cn2c(O)c(C=NCCN3CCOCC3)c(=O)[nH]c2=O)cc1	none
N#Cc1c(N)nc2c(c1-c1cccs1)CCCC2	none
CCN(CC)C(=O)CNc1nnnn1-c1ccccc1	none (no result: Mtb FBA inh, GDH-TPI counter, RecA intein inh, Mtb betalactam)
CC(C)C[C@H](NC(=O)CCCn1nnc2ccccc2c1=O)C(=O)O	GDH-TPI counter 58.9
O=C(NC1CC2CCCC(C1)N2CC(=O)N1CCCc2ccccc21)C1CCCCC1 (configuration not stated)	Mtb FBA inh 191
COc1ccc(CC(=O)NC2CCCCN(Cc3ccc(Cl)cc3)C2=O)cc1OC (configuration not stated)	none (no result: Mtb FBA inh, GDH-TPI counter, RecA intein inh, Mtb betalactam)
Cc1cccc(COc2ccccc2C(=O)OCC(=O)N(C)c2c(N)n(Cc3ccccc3)c(=O)[nH]c2=O)c1	none
C/C(=C\c1ccc(N)cc1)c1nc2ccccc2[nH]1	none
COc1ccc(CCn2c(N)c(C(=O)NCc3ccco3)c3nc4ccccc4nc32)cc1OC	none
Cc1cc(=O)oc2cc(NC(=O)C3CCCC3)ccc12	Mtb FBA inh 155.4
O=C(Nc1nnc(SCc2ccc(F)cc2)s1)c1ccco1	GDH-TPI counter 41
F[B-](F)(F)COCc1ccccc1C#Cc1ccccc1	none (no result: Mtb FBA inh, GDH-TPI counter, RecA intein inh, Mtb betalactam)
O=C(NCC1CCCO1)c1cc(-c2ccco2)nc2ccccc12 (configuration not stated)	Mtb FBA inh 183
N#Cc1nc(-c2ccccc2F)oc1NC1CCCCC1	Mtb FBA inh 175
CCOC(=O)[C@]12CCCC=C1N(Cc1ccc(OC)cc1)C(=O)[C@@H]2CC(=O)N1CCSCC1	none (no result: Mtb FBA inh, GDH-TPI counter, RecA intein inh, Mtb betalactam)
C(=N\Nc1nc2ccccc2[nH]1)/c1ccccn1	none (no result: Mtb betalactam)
COc1ccc(-c2oc3cccnc3c2-c2ccc(OC)nc2)cc1	Mtb FBA inh 139
CCOc1cc(C(=O)N2CCN(c3ccc(C(C)=O)cc3)CC2)cc(OCC)c1OCC	GDH-TPI counter 31.2
O=C(NCCCN1CCOCC1)/C(=C/c1ccc(-c2cccc([N+](=O)[O-])c2)o1)NC(=O)c1ccccc1	GDH-TPI counter 40 (no result: RecA intein inh, Mtb betalactam)
CCOC(=O)c1c(CN2CCCCC2C)oc2ccc(OC)cc12 (configuration not stated)	Mtb betalactam inconclusive
O=c1cc(-c2ccccc2)[nH]n1-c1nc2ccccc2[nH]1	none
